21 compounds from PubChem BioAssay (EPA / NIEHS) can be followed below.

Calls of active or inactive are those of the source. How the source made its calls: active means hit-call score of the fitted dose curve at least 0.9, where 1 is the maximum; inactive means score below 0.9.

Experiment [1] addresses Paired box protein Pax-6 (Homo sapiens) (UniProt P26367). The experiment in a line: ATG_Pax6_CIS: Attagene CIS-FACTORIAL HepG2 Assay for human Paired Box 6 (PAX6) (AID 2282956). Conditions: HepG2 CIS-FACTORIAL PAX6 reporter transcription, RNA readout; actives raise or lower the signal. The procedure, abridged: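 DMSO-referenced bidirectional fits of reporter mRNA fluorescence; HepG2 with transient cis-promoter MRTUs, 24 h post-dose, RT-PCR plus capillary electrophoresis detection.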

A short description of experiment [2]: ATG_PXRE_CIS: Attagene CIS-FACTORIAL HepG2 Assay for human Pregnane X Receptor Element (PXRE) (AID 2282957). To be noted: HepG2 Attagene CIS-FACTORIAL PXRE reporter, mRNA; actives raise or lower the signal. The procedure, abridged: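 Endogenous transcription factor activity in HepG2 was gauged through induction of reporter mRNA driven by a cis-regulating promoter element, sampled 24 h post-treatment. Activity was fitted in both directions against DMSO negative control.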

The nature of experiment [3]: ATG_PPRE_CIS: Attagene CIS-FACTORIAL HepG2 Assay for human Peroxisome Proliferator-activated Response Element (PPRE) (AID 2282958). Conditions: HepG2 PPRE cis-element reporter, Attagene transcription factor profiling; actives raise or lower the signal. The procedure, abridged: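 Endogenous PPRE-driven transcription is measured in HepG2 cells carrying transfected multi-reporter constructs. Reporter transcripts are quantified by RT-PCR, HpaI digestion and capillary electrophoresis 24 h after dosing. DMSO baseline, bidirectional fit.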

The nature of experiment [4]: ATG_RORE_CIS: Attagene CIS-FACTORIAL HepG2 Assay for human RAR-related Orphan Receptor Element (RORE) (AID 2282959). Conditions: HepG2 Attagene cis-factorial RORE reporter, mRNA; actives raise or lower the signal. The procedure, abridged: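 RORE reporter transcripts reflecting endogenous factor activity were read after 24 h compound exposure of transfected HepG2 cells, using reverse transcription, PCR, fluorescent labelling and capillary electrophoresis sizing. Gain or loss fitted against DMSO.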

Experiment [5] can be described thus: ATG_Sox_CIS: Attagene CIS-FACTORIAL HepG2 Assay for human SRY-box transcription factor (SOX) (AID 2282960). Conditions: HepG2 Attagene cis-factorial SOX reporter, mRNA; actives raise or lower the signal. The procedure, abridged: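 Reporter transcripts, measured by RT-PCR and capillary electrophoresis of labelled fragments, report endogenous SOX transcription factor activity. Transiently transfected human HepG2 cells receive chemical for 24 h; changes in either direction are fitted relative to DMSO.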

Experiment [6] has as its target Transcription factor Sp1 (Homo sapiens) (UniProt P08047). Description: ATG_Sp1_CIS: Attagene CIS-FACTORIAL HepG2 Assay for human Specificity Protein 1 (Sp1) (AID 2282961). To be noted: HepG2 Sp1 cis-reporter transcription, actives raise or lower the signal. The procedure, abridged: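 Read-out is reporter transcript level, measured by RT-PCR and fluorescent capillary electrophoresis after 24 h chemical treatment. System: transiently transfected HepG2 cells reporting endogenous transcription factor activity; gain or loss fitted against DMSO baseline.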

Experiment [7] is described as follows: ATG_SREBP_CIS: Attagene CIS-FACTORIAL HepG2 Assay for human Sterol Regulatory Element Binding (SREBP) (AID 2282962). To be noted: HepG2 Attagene cis-factorial SREBP reporter, mRNA; actives raise or lower the signal. The procedure, abridged:
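In this cis-format assay, HepG2 liver cells express reporters controlled by promoter elements responsive to native transcription factors. Exposure lasts 24 h; reporter mRNA fluorescence from capillary electrophoresis gives the signal, fitted bidirectionally against DMSO.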

Experiment [8] deals with Signal transducer and activator of transcription 3 (Homo sapiens) (UniProt P40763). Description: ATG_STAT3_CIS: Attagene CIS-FACTORIAL HepG2 Assay for human Signal Transducer and Activator of Transcription 3 (STAT3) (AID 2282963). Conditions: HepG2, Attagene cis-factorial STAT3 reporter transcription; actives raise or lower the signal. The procedure, abridged:
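Uses human liver HepG2 transiently carrying cis-regulated reporter transcription units. Following 24 h dosing, reporter mRNA induction was detected by RT-PCR and capillary electrophoresis, analysed bidirectionally versus DMSO.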

The nature of experiment [9]: ATG_TA_CIS: Attagene CIS-FACTORIAL HepG2 Assay for human TA Basal Promoter (AID 2282964). Conditions: HepG2 Attagene CIS-factorial TA basal promoter reporter; actives raise or lower the signal. The procedure, abridged:
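Background-control readout: TA basal promoter reporter mRNA, fitted in both directions relative to DMSO. Measured by RT-PCR and capillary electrophoresis 24 hours after treating HepG2 human liver cells transiently carrying multiplexed cis-regulated reporter constructs.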

A short description of experiment [10]: ATG_TCF_b_cat_CIS: Attagene CIS-FACTORIAL HepG2 Assay for human T-Cell-Factor with beta-catenin (TCF/b-cat) (AID 2282965). To be noted: HepG2 TCF/beta-catenin cis-reporter transcription, actives raise or lower the signal. The procedure, abridged:
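In this cis-format system, transfected HepG2 cells report endogenous transcription factor activity. Readout after 24 h exposure is reporter transcript abundance from RT-PCR and capillary electrophoresis, analysed for gain or loss of signal versus DMSO.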

A word on the AC50: it is the concentration at which the activity in the assay is half-maximal.

Transcription factor Sp1 (Homo sapiens), sequence (P08047 whole entry, looked up): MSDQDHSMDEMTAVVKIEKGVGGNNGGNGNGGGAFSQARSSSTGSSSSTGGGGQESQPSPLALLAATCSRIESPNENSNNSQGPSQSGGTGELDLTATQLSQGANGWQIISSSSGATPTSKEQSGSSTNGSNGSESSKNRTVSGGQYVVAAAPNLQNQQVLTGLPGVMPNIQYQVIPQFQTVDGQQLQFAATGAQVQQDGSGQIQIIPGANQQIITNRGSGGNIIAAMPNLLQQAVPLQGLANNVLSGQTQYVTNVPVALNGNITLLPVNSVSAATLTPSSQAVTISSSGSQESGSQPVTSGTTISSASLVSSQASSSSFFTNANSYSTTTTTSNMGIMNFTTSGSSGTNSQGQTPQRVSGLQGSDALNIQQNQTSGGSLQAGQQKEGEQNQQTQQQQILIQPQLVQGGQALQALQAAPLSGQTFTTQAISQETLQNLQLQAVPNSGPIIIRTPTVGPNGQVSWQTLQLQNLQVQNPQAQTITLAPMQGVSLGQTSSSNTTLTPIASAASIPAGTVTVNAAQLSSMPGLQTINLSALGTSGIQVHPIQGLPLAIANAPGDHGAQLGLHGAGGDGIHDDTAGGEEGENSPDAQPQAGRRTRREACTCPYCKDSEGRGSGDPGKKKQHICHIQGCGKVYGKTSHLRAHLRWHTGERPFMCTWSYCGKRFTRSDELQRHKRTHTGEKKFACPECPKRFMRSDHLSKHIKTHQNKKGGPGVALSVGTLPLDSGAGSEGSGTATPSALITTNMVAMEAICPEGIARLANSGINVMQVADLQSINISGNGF
Signal transducer and activator of transcription 3 (Homo sapiens), sequence (P40763 whole entry, looked up): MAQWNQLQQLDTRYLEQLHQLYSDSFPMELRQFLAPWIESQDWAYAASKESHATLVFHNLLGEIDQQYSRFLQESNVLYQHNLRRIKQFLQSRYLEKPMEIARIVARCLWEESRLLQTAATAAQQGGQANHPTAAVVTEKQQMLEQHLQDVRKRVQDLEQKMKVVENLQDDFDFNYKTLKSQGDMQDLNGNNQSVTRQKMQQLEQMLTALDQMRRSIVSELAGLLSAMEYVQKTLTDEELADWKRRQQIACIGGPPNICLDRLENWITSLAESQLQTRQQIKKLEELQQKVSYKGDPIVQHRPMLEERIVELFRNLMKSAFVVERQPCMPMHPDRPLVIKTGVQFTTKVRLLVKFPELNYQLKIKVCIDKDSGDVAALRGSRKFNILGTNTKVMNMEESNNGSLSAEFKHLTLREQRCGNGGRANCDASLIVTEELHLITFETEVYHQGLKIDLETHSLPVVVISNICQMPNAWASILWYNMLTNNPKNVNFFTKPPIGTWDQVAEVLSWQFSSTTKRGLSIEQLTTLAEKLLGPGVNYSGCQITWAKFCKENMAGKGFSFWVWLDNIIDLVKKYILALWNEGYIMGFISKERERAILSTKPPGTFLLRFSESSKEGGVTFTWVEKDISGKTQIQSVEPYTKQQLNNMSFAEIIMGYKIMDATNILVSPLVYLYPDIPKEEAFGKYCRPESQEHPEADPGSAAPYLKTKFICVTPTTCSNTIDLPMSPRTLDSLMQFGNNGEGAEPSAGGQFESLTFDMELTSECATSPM
Paired box protein Pax-6 (Homo sapiens), sequence (P26367 whole entry, looked up): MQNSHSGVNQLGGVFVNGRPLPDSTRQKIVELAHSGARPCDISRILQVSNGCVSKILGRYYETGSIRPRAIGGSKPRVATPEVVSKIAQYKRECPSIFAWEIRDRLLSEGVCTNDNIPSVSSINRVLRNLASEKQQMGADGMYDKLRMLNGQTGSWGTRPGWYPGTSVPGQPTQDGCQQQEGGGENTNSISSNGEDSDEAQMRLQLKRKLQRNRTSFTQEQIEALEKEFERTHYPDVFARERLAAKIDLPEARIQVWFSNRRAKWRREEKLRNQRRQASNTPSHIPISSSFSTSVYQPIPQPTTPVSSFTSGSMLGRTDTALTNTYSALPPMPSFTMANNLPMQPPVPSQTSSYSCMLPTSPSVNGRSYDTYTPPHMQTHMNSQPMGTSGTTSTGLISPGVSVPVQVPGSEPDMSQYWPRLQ

Take `CO[C@@H]1COCC[C@@H]1N[C@@H]1CC[C@@](C(=O)N2CCc3ncc(C(F)(F)F)cc3C2)(C(C)C)C1`: the call in experiment [1], in experiment [2], in experiment [3], in experiment [4], in [5] and in experiment [6] was inactive. Further, the outcome in experiment [8], in experiment [9] and in [10] was inactive. Besides, the AC50 in experiment [7] was 77.7 µM (active).
Turning to `Cc1cn([C@H]2C=C[C@@H](CO)O2)c(=O)[nH]c1=O`, the compound was called inactive in experiment [1], in experiment [2], in experiment [3], in experiment [4], in experiment [5] and in experiment [6]. Besides, the call in experiment [7], in [8], in [9] and in experiment [10] was inactive.
`OCC(CO)n1cnc(-c2ccc(F)cc2)c1-c1ccnc(Oc2ccccc2)n1`: the compound was classed as inactive in [1], in experiment [4], in experiment [5], in [6], in experiment [7] and in experiment [8]. Moreover, the result in experiment [9] and in experiment [10] was inactive. Further, the AC50 is 7.89 µM (active) in experiment [2] and 0.357 µM (active) in experiment [3].
As for `CC(C)NCC(O)c1ccc(O)c(O)c1` (stereo unspecified), the outcome in experiment [1], in experiment [3], in experiment [4], in experiment [5], in experiment [6] and in [7] was inactive. Moreover, the call in experiment [8], in [9] and in experiment [10] was inactive. Further, the AC50 in [2] is 52.4 µM (active).
On to `COC(=O)CCC(=O)OC`, for which the call in experiment [1], in experiment [2], in experiment [3], in experiment [4], in experiment [5] and in [6] was inactive. Besides, the result in experiment [7], in experiment [8], in experiment [9] and in [10] was inactive.
With `CCCCCCCCCC[N+](C)(C)[O-]`, the compound was called inactive in experiment [1], in experiment [3], in experiment [4], in experiment [5], in experiment [6] and in experiment [7]. The call in experiment [8], in experiment [9] and in experiment [10] was inactive. Further, the AC50 in experiment [2] was 79 µM (active).
With `C=CCCCCCCCCCCCC`, the compound was classed as inactive in [1], in experiment [2], in experiment [3], in [4], in experiment [5] and in experiment [6]. Further, the outcome in [7], in [8], in experiment [9] and in experiment [10] was inactive.
Take `O=C(O)CN(CC(=O)O)CC(=O)O`: the compound was classed as inactive in [1], in experiment [2], in [3], in experiment [4], in experiment [5] and in experiment [6]. Further, the compound was classed as inactive in [7], in experiment [8], in [9] and in [10].
Consider `O=NO`, for which the compound was called inactive in experiment [1], in [2], in [3], in experiment [4], in [5] and in experiment [6]. Moreover, the compound was called inactive in experiment [7], in [8], in experiment [9] and in experiment [10].
On to `CC(COCC(C)OC(=O)c1ccccc1)OC(=O)c1ccccc1` (stereo unspecified), for which the result in [1], in experiment [3], in [4], in experiment [5], in [6] and in experiment [7] was inactive. Further, the result in experiment [8], in [9] and in [10] was inactive. Besides, in [2], the AC50 was 35.3 µM (active).
For the compound `CN(C)CCCN(C)CCCN(C)C`, the outcome in experiment [1], in experiment [3], in experiment [4], in experiment [5], in experiment [6] and in experiment [7] was inactive. Also, the result in [8], in experiment [9] and in experiment [10] was inactive. Also, the AC50 in experiment [2] is 25.6 µM (active).
Take `COc1ccc(C(=O)Nc2nc3ccccc3c(NCc3ccccc3)c2C#N)cc1`: the compound was called inactive in [1], in [4], in experiment [5], in [6], in experiment [8] and in experiment [9]. Besides, the result in experiment [10] was inactive. Also, the AC50 in [2] was 0.641 µM (active); in experiment [3], 1.68 µM (active); in experiment [7], 4.43 µM (active).
As to `Cn1cnc2c1c(=O)[nH]c(=O)n2C`, the compound was called inactive in experiment [1], in experiment [2], in [3], in experiment [4], in [5] and in [6]. For the same compound, the outcome in [7], in experiment [8], in experiment [9] and in experiment [10] was inactive.
Consider `CCCC[C@H]1CN(CC2CCOCC2)C(=O)OC12CCN(C1(C)CCN(C(=O)c3c(C)ncnc3C)CC1)CC2`, for which the outcome in experiment [1], in [2], in [3], in [4], in [5] and in experiment [6] was inactive. Besides, the call in experiment [7], in experiment [8], in experiment [9] and in experiment [10] was inactive.
For the compound `O=C(O)c1[nH]n(-c2ccc(S(=O)(=O)O)cc2)c(=O)c1N=Nc1ccc(S(=O)(=O)O)cc1`, the call in experiment [1], in experiment [3], in [4], in experiment [5], in [6] and in experiment [7] was inactive. Besides, the compound was classed as inactive in [8], in experiment [9] and in [10]. Besides, the AC50 in experiment [2] is 69.5 µM (active).
As to `CS(=O)(=O)c1ccc([C@@H](C[C@H]2CCC(=O)C2)C(=O)Nc2cnccn2)cc1Cl`, the compound was classed as inactive in experiment [1], in experiment [2], in [3], in experiment [4], in experiment [5] and in [6]. The outcome in [7], in [8], in experiment [9] and in experiment [10] was inactive.
Take `C#CC(O)C(CC)CCCC` (stereo unspecified): the compound was called inactive in experiment [1], in experiment [4], in [5], in experiment [7], in experiment [8] and in experiment [9]. The AC50 in [2] is 15 µM (active); in experiment [6] it was 154 µM (active); in experiment [10], 67.9 µM (active).
`Cc1c(C)c2c(c(C)c1O)CCC(C)(COc1ccc(CC3SC(=O)NC3=O)cc1)O2` (stereo unspecified): the call in experiment [1], in experiment [5], in experiment [6], in [8] and in experiment [9] was inactive. Moreover, the results for the AC50 in [2] and in [7] were 2.01 µM (active) and 1.6 µM (active), respectively.
As to `NCCOCCOCCN`, the compound was classed as inactive in experiment [1], in [2], in experiment [4], in [5], in [6] and in experiment [7]. Moreover, the result in [8] and in experiment [9] was inactive.
With `Cc1ccc(-c2cc(C(F)(F)F)nn2-c2ccc(S(N)(=O)=O)cc2)cc1`, the outcome in [1], in experiment [3], in experiment [5], in experiment [6], in experiment [7] and in experiment [8] was inactive. In addition, the compound was classed as inactive in [9]. Also, in [2], the AC50 is 2.58 µM (active).
Regarding `CC(C)(C)c1ccccc1`, the outcome in [1], in experiment [2], in [4], in experiment [5], in experiment [6] and in experiment [7] was inactive. Also, the result in experiment [8], in experiment [9] and in experiment [10] was inactive.
